PubChem BioAssay (Tox21)
Records with an inconclusive call do not appear. Calls of active or inactive are those of the source. Unless noted, calls come from the whole dose curve.

Assays:
[1] = Nuclear factor erythroid 2-related factor 2/antioxidant responsive element (Nrf2/ARE) small molecule agonists: qHTS cell viability counter screen in human keratinocytes (AID 1919968; active = well fitted curve in the direction sought with a large enough effect in the repeat runs; an effect the other way counts as inactive or inconclusive; note: nearly all actives have a fitted effect of over 55% in size)
Method in brief: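 Cytotoxicity was multiplexed with the Nrf2/ARE luciferase assay in the same wells. Stably transfected HaCaT keratinocytes were treated with test compounds for 23 h at 37 C. Cell viability was then measured by CellTiter-Fluor fluorescence.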

[2] = biological target: Gonadotropin-releasing hormone receptor (Homo sapiens) (UniProt P30968); assay: Human gonadotropin-releasing hormone receptor (GnRHR) small molecule agonists, calcium flux assay in GnRHR-HEK293 cells (AID 1920063); note: nearly all actives have a fitted effect of over 35% in size
Chain of Gonadotropin-releasing hormone receptor (Homo sapiens) (P30968 whole entry, looked up): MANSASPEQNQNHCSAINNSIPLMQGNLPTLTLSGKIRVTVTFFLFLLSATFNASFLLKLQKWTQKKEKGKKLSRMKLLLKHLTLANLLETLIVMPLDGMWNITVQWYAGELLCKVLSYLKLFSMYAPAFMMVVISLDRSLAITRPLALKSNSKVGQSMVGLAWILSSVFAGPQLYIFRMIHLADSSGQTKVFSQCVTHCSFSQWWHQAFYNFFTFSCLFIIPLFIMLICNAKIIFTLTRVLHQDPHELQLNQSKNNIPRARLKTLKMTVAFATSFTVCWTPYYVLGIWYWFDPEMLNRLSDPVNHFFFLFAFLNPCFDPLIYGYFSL
Method in brief: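 Agonist activity was measured as intracellular calcium flux in HEK293 cells engineered to stably express human GnRHR. After dye loading for 1 hour at 37 C, compounds in DMSO were added and fluorescence was followed for 3 minutes.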

[3] = biological target: KiSS-1 receptor (Homo sapiens) (UniProt Q969F8); assay: Human kisspeptin (KISS1R) small molecule agonists, calcium flux assay in KISS1R-HEK293 cells (AID 1920064; active = well fitted curve in the direction sought with a large enough effect in the repeat runs; an effect the other way counts as inactive or inconclusive)
Chain of KiSS-1 receptor (Homo sapiens) (Q969F8 whole entry, looked up): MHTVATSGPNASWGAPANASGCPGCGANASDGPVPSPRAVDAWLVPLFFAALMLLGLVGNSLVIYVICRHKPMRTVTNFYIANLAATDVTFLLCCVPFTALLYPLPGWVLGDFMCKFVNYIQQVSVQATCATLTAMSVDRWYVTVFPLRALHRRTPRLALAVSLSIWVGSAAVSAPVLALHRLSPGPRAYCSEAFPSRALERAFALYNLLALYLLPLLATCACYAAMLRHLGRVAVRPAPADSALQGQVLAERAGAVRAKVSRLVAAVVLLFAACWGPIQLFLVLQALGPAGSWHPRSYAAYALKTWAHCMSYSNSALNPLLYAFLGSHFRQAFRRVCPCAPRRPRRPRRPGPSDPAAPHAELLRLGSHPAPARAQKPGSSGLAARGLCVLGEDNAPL
Method in brief: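 Agonist activity is monitored as intracellular calcium rise in engineered HEK293 cells carrying human KISS1R. Cells are dye-loaded for 1 h at 37 C before compound addition, and fluorescence is recorded for 3 min.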

[4] = G protein-coupled receptor (GPCR) small molecule agonists, calcium flux assay: HEK293 wild type cell line counter screen (AID 1920065)
Method in brief: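 Seed cells, incubate 18 h (37 C, 5% CO2); add calcium dye, 1 h at 37 C; pin-transfer compounds, ATP control or DMSO; read fluorescence 480/540 nm each second for 3 min.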

[5] = p53 small molecule agonists, cell-based qHTS assay with rat liver microsomes (AID 1963578)
Method in brief: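 Rat liver microsome activation: microsomes 0.5 mg/mL, NADPH 0.5 mg/mL final; p53RE-bla cells, 16 h 37 C; LiveBLAzer readout, 2 h RT dark.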

[6] = p53 small molecule agonists, cell-based qHTS assay with human liver microsomes: qHTS cell viability counter screen (AID 1963579); note: nearly all actives have a fitted effect of over 45% in size
Method in brief: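 Luminescent CellTiter-Glo read-out, 30 min at room temperature, gauged cytotoxicity in p53RE-bla cells exposed 16 h at 37 C to DMSO-dissolved compounds with metabolic activation by human liver microsomes and NADPH, each 0.5 mg/mL final.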

[7] = p53 small molecule agonists, cell-based qHTS assay with rat liver microsomes: qHTS cell viability counter screen (AID 1963580); note: nearly all actives have a fitted effect of over 45% in size
Method in brief: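 Rat liver microsome (0.5 mg/mL final) and NADPH (0.5 mg/mL final) co-incubation with compounds for 16 h at 37 C on HCT-116 p53RE-bla cells; cytotoxicity taken from intracellular ATP luminescence.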

[8] = p53 small molecule agonists, cell-based qHTS assay (AID 1963582; active = well fitted activation curve with a large enough effect in the signal ratio in the repeat runs, not every such curve was filed as active; the % refers to the signal ratio)
Method in brief: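 Cells carrying a p53-responsive bla reporter are treated with test compounds for 16 h at 37 C; beta-lactamase activity is then detected with LiveBLAzer B/G FRET substrate after 2 h at room temperature.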

[9] = biological target: 5-hydroxytryptamine receptor 2A (Homo sapiens) (UniProt P28223); assay: 5-hydroxytryptamine receptor 2A (HTR2A) small molecule antagonists, cell-based qHTS assay (AID 1963586); note: nearly all actives have a fitted effect of over 45% in size
Chain of 5-hydroxytryptamine receptor 2A (Homo sapiens) (P28223 whole entry, looked up): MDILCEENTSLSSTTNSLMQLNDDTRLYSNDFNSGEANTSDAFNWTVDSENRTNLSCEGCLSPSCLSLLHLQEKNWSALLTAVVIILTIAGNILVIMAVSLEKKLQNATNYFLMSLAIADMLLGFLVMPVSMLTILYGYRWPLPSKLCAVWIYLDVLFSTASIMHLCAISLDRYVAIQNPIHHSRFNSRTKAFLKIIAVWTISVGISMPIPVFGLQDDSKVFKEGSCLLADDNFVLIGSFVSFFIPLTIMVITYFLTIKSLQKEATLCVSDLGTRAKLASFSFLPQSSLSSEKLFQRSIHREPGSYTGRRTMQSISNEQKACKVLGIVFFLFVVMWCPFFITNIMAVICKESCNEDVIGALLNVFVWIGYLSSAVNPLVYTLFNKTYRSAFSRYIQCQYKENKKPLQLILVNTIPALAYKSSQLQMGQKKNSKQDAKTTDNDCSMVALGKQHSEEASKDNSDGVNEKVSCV
Method in brief: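 CHO cells stably expressing human HTR2A were plated for 18 h at 37 C, then loaded with calcium dye for 1 h. Compounds were preincubated 5 min at room temperature before DOI (4 nM solution) was added. Kinetic fluorescence was read for 3 min.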

[10] = biological target: 5-hydroxytryptamine receptor 2A (Homo sapiens) (UniProt P28223); assay: 5-hydroxytryptamine receptor 2A (HTR2A) small molecule agonists, cell-based qHTS assay (AID 1963587); note: nearly all actives have a fitted effect of over 30% in size
Method in brief: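 Kinetic calcium-flux fluorescence (2 min, 1 sec intervals) after compound addition in agonist mode. HTR2A-CHO cells were cultured 18 h, then dye-loaded 1 h at 37 C.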

[11] = biological target: Muscarinic acetylcholine receptor M1 (Homo sapiens) (UniProt P11229); assay: Cholinergic receptor muscarinic 1 (CHRM1) small molecule antagonists, cell-based qHTS assay (AID 1963588); note: nearly all actives have a fitted effect of over 40% in size
Chain of Muscarinic acetylcholine receptor M1 (Homo sapiens) (P11229 whole entry, looked up): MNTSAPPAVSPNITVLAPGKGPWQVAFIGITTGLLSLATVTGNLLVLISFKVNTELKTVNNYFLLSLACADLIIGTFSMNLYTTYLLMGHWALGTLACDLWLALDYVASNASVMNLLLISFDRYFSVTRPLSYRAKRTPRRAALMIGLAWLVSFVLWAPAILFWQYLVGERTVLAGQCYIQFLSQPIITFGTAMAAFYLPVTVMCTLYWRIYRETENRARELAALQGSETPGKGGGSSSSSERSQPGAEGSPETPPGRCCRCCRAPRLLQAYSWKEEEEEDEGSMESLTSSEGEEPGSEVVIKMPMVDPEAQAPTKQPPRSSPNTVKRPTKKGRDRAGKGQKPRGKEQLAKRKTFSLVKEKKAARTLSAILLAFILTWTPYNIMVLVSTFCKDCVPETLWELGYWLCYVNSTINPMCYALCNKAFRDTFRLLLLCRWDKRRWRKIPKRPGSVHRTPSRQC
Method in brief: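 Compounds were tested at 15 concentrations in three independent runs. Dye-loaded CHRM1-CHO cells were exposed 5 min at room temperature before stimulation by acetylcholine added at 50nM. Intracellular calcium was read kinetically on FDSS for 3 min.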

[12] = biological target: Muscarinic acetylcholine receptor M1 (Homo sapiens) (UniProt P11229); assay: Cholinergic receptor muscarinic 1 (CHRM1) small molecule agonists, cell-based qHTS assay (AID 1963589); note: nearly all actives have a fitted effect of over 35% in size
Method in brief: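 Cells were plated and incubated 18 h at 37 C/5% CO2, loaded with calcium dye for 1 h at 37 C, then treated with compounds in DMSO. Fluorescence was recorded kinetically at 1 sec intervals.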

[13] = cAMP Responsive Elements (CRE) small molecule agonists, cell-based qHTS assay (AID 1963590)
Method in brief: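 Cells carrying a CRE-driven beta-lactamase reporter (HEK 293T) are seeded, incubated overnight (18 h), and treated with test compounds for 3 h at 37 C; reporter activity is then detected with a FRET substrate after 2 h at room temperature.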

[14] = cAMP Responsive Elements (CRE) small molecule antagonists, cell-based qHTS assay (AID 1963591; active = well fitted inhibition curve with a large enough effect in the signal ratio in the repeat runs, not every such curve was filed as active; the % refers to the signal ratio)
Method in brief: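 Cells (CRE-bla HEK 293T, DMEM with 10% dialyzed FBS and 25 mM HEPES) are seeded and incubated 18 h. Compounds are added with NKH477 agonist at 0.25 uM final for 3 h, then FRET substrate for 2 h.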

[15] = biological target: Beta-2 adrenergic receptor (Homo sapiens) (UniProt P07550); assay: Adrenergic beta2 receptor (ADRB2) small molecule antagonists, cell-based qHTS assay (AID 1963592); note: series mostly up to about 92 µM; nearly all actives have a fitted effect of over 50% in size
Chain of Beta-2 adrenergic receptor (Homo sapiens) (P07550 whole entry, looked up): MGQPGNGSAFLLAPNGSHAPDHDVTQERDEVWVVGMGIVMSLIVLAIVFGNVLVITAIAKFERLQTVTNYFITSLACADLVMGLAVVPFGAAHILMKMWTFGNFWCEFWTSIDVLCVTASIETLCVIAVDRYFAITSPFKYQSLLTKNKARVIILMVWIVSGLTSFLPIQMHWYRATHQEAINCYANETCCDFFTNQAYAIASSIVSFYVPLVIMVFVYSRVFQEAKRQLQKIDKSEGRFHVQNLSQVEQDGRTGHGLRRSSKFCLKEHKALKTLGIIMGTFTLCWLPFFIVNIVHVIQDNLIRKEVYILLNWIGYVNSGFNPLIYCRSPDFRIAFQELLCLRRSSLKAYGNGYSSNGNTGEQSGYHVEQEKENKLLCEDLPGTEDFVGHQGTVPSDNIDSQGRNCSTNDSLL
Method in brief: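 Assay format: CHO-ADRB2 cells, 18-20hr seeding at 37C/5% CO2, then compound plus 1nM isoproterenol agonist mix for 0.5hr RT. Homogeneous time-resolved fluorescence cAMP detection after 1hr, expressed as 665/615 nm ratio.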

[16] = biological target: Beta-2 adrenergic receptor (Homo sapiens) (UniProt P07550); assay: Adrenergic beta2 receptor (ADRB2) small molecule agonists, cell-based qHTS assay (AID 1963593);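 note: CHO cells stably overexpressing human ADRB2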
Method in brief: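 CHO cells stably over-expressing ADRB2 were plated overnight at 37C, then dosed with compounds plus a stimulation mix containing 100uM IBMX and 25uM Ro-20-1724 for 0.5hr at room temperature. cAMP was measured by HTRF competition, 1hr.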

[17] = biological target: D(2) dopamine receptor (Homo sapiens) (UniProt P14416); assay: Dopamine D2 receptor (DRD2) small molecule agonists, cell-based qHTS assay (AID 1963594); note: nearly all actives have a fitted effect of over 35% in size
Chain of D(2) dopamine receptor (Homo sapiens) (P14416 whole entry, looked up): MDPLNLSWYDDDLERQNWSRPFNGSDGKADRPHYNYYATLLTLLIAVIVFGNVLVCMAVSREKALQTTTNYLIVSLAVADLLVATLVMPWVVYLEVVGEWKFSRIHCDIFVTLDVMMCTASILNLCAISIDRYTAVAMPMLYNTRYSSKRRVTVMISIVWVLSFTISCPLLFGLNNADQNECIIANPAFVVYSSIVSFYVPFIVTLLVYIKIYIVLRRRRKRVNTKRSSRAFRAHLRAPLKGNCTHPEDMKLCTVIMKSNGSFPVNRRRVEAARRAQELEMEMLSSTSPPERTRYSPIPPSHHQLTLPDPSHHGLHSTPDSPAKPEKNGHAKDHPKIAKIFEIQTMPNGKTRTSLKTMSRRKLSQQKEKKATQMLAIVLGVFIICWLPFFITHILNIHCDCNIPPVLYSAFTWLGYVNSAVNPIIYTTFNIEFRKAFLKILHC
Method in brief: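 cAMP accumulation in DRD2-HEK293 cells measured by HTRF after 1 h detection; compounds added 10 min before NKH477 (200nM […]) forskolin-analogue stimulation, 30 min at room temperature, with Ro20-1724 present at 0.1 mM final.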

[18] = biological target: D(2) dopamine receptor (Homo sapiens) (UniProt P14416); assay: Dopamine D2 receptor (DRD2) small molecule antagonists, cell-based qHTS assay (AID 1963595; active = well fitted inhibition curve with a large enough effect in the signal ratio in the repeat runs, with a control signal flat; the % refers to the signal ratio)
Method in brief: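 HEK293 cells stably expressing DRD2, preincubated with 0.1 mM Ro20-1724 and compounds 10 min, were stimulated with 200 nM NKH477 plus 12 nM quinpirole for 30 min at room temperature; cAMP measured by HTRF (665/620 nm).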

[19] = p53 small molecule agonists, cell-based qHTS assay: qHTS cell viability counter screen (AID 1963581); note: nearly all actives have a fitted effect of over 45% in size
Method in brief: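 Viability was counter-screened in parallel with the p53 agonist reporter by measuring intracellular ATP luminescence in the same HCT-116 p53RE-bla wells after 16 h compound treatment at 37 C.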

[20] = p53 small molecule agonists, cell-based qHTS assay with human liver microsomes (AID 1963577);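 note: p53 response element beta-lactamase reporter cells with liver microsomes plus NADPH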
Method in brief: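 p53RE-bla cells; 5 h settle, 37 C/5% CO2; cpd + HLM 0.5 mg/mL + NADPH 0.5 mg/mL (final); 16 h 37 C; LiveBLAzer 2 h RT dark; fluorescence readout.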

Measured: Potency

CN1COCN(Cc2cnc(Cl)s2)/C1=N\[N+](=O)[O-]
not listed: [19] | [20]
inactive: all other assays above

Nc1c(Cl)c(Cl)c(Cl)c(Cl)c1Cl
not listed: [5] | [8] | [14] | [16] | [17] | [20]
inactive: all other assays above

CCOP(=S)(OCC)SCCS(=O)(=O)CC
not listed: [5] | [9] | [10] | [20]
inactive: all other assays above

O=C(O)COc1nc(Cl)c(Cl)cc1Cl
inactive: [1] | [2] | [3] | [4] | [20] | [7] | [10]

CC(C)[C@H](C(=O)OC(C#N)c1cccc(Oc2ccccc2)c1)c1ccc(OC(F)F)cc1 (stereo partly drawn)
not listed: [5] | [7] | [8] | [13]
inactive: all other assays above

Cc1cc(C)c(C2=C(OC(=O)CC(C)(C)C)C3(CCCC3)OC2=O)c(C)c1
not listed: [5] | [8] | [20]
inactive: all other assays above

COc1ccc(/C(=C/C(=O)N2CCOCC2)c2ccc(Cl)cc2)cc1OC
not listed: [9] | [13] | [14] | [18] | [20]
inactive: all other assays above

CC1(C(=O)Nc2ccc(O)c(Cl)c2Cl)CCCCC1
not listed: [10] | [13] | [14] | [16] | [20]
inactive: all other assays above
